# Bioassay records as filed in PubChem BioAssay.
# Shown are actives, neighbours in structure and some others; about 2.6% of the full set was active somewhere.
# KKLEB cytotox: cytotoxicity in KKLEB CF airway cells, primary screen, cytotoxicity control for CF NF-kB inhibitor project, cell-based, uHTS, fluorescence assay plates; KKLEB CF airway cells viability, ATPlite luminescence, overnight; stronger effect = lower value; cells stimulated with P. aeruginosa culture filtrate; activity change (cytotoxicity), % at 5 µM; hit rate 0.36% among 360,000;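 active = corrected activity change at or below -50% at 5 µM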
# CF NFkB block: inhibitors of PAF-induced NF-kB signaling, primary screen, cell-based, GFP fluorescence, uHTS; hit rate 0.86% among 360,000; inhibition, % at 5 µM; KKLEB NF-kB-GFP reporter, GFP fluorescence overnight;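 active = at least 50% inhibition at 5 µM, scaled per plate between neutral and stimulator controls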;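 also: PAF is a Pseudomonas aeruginosa culture filtrate used as stimulus; plate controls were PAF-stimulated DMSO wells for no effect and unstimulated DMSO wells for full effect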
# Shn3 inh set2: reduction of Shn3 3'UTR firefly luciferase signal, primary screen, Schnurri-3 inhibitor project, cell-based, Clone20 osteoblasts, set 2 | Clone20 osteoblast Shn3 3'UTR firefly luciferase, 24 h | inhibition, % at 12.5 µM | hit rate 0.52% among 360,000 | AID 588674, 2011;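 active = mean inhibition of at least 75% with every replicate also reaching 75%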;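 also: 0% = median of neutral control wells and 100% = pilot-screen positive control compound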
# Peg3 prom inh: Peg3 promoter-driven luciferase inhibitors, primary screen, cell-based, HeLa, luciferase luminescence | HeLa PEG-Prom luciferase reporter, overnight | inhibition, % at 20 µM | hit rate 1.7% among 360,000 | AID 588405, 2011;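 active = inhibition of at least 50% at 20 µM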
# HIF-2a inh: HIF-2a reporter inhibitors, primary screen, luminescence, 786-0 RCC cells; 786-0 RCC cells HIF-2a reporter, luciferase luminescence, overnight; inhibition, % at 18.8 µM; hit rate 0.72% among 360,000;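 active = inhibition of the luminescence signal of 40% or more relative to plate controls, in a single-dose primary screen at 18.75 µM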
# Active calls of the source: *.
SMILES,KKLEB cytotox,CF NFkB block,Shn3 inh set2,Peg3 prom inh,HIF-2a inh
CCn1nc(-c2cccs2)nc2c(=O)n(C)c(=O)nc1-2,-89.4*,97.9*,97.1*,118.3*,79.7*
O=C1NC(=O)N(c2cccc(Cl)c2)C(=O)/C1=C\c1ccc(Sc2nc3ccccc3[nH]2)o1,12.3,-18.5,-3.2,6.7,15.8
CC(=O)Nc1ccccc1OP1(=O)COc2ccccc2OC1,-6.8,-4.1,-42.8,-1.6,16.6
CCOC(=O)CNC(=O)N1Cc2cc(-c3cccc(F)c3)ccc2-n2nncc2C1,-14.9,-21.4,0.8,-2.1,2.8
C[N+](C)(C)CC1CCCC(C[N+](C)(C)C)C1=O (stereo not given),-4.9,6.1,-16.3,83.3*,16.5
NC(Cc1nc2ccccc2[nH]1)c1ccc(Cl)cc1 (stereo not given),5.0,-26.6,-31.3,-300.9,-397.7
CC(=O)c1cccc(OCC(=O)N2CCN(CC(=O)Nc3cccc(F)c3)CC2)c1,-2.1,21.6,2.5,-0.3,5.5
COc1ccc(OC)c2c1CCC1NCCOC21 (stereo not given),-28.1,19.2,-7.2,4.2,9.6
CCCCCn1c(=O)c(C(=O)Nc2ccccc2Cl)c(O)c2ccccc21,0.4,4.1,-28.0,-45.7,-64.6
O=c1[nH]c(=O)n(-c2ccccc2)c(O)c1/C=C1/C(c2ccccc2)=Nc2ccccc21,-18.6,59.6*,-16.4,-51.0,-61.7
CCCc1cc(=O)oc2cc(OCC(=O)N3C[C@H]4C[C@@H](C3)c3cccc(=O)n3C4)ccc12,-5.7,17.2,-13.5,-1.9,-0.2
Cn1cc(C(=O)OCC(=O)NC2CCCC2)c2ccccc21,11.0,-1.9,-14.7,-6.2,-10.1
CCOC(=O)c1ccc(N=C(C)c2c(O)[nH]c(=O)[nH]c2=O)cc1,-7.0,4.5,12.4,-2.9,-2.1
O=C1NC(=O)N(c2ccccc2)C(=O)/C1=C/c1ccc(Sc2ccccc2)o1,-5.5,11.1,20.3,50.3*,27.9
CCOc1ccc(NC(=O)CCNC(=O)N2C[C@H]3C[C@@H](C2)c2cccc(=O)n2C3)cc1,10.2,3.4,51.3,-1.1,-5.9
COc1ccc(CN2C(=O)NC(=O)/C(=C\c3cc(OC)c(OC)c(OC)c3)C2=O)cc1,2.0,-2.9,-2.1,4.2,5.9
Cn1c(O)c(C=NCCN2CCOCC2)c(=O)n(C)c1=S,-7.4,22.3,-22.4,10.0,22.7
COc1cccc(CNCCc2c[nH]c3ccccc23)c1,-4.1,0.4,-4.7,-13.4,10.6
O=S(=O)(c1cccc2ccccc12)N1Cc2ccccc2-n2nncc2C1,-7.9,-18.3,31.8,7.8,-3.4
CCN1C(=O)/C(=C/c2ccc(N(CC)CC)cc2OC)C(=O)NC1=S,-7.8,35.7,6.6,90.0*,27.2
Cc1ccc(NC(=O)c2cc(-c3ccccc3)n(CCCN3CCOCC3)c2C)cc1,-16.7,0.8,6.5,10.7,16.2
CC(=O)OC1C(=O)OCC23CCC4(C)OC4C2OC2CC(OC(=O)C=CC=CC(=O)OCCC1C)C3(C)C21CO1 (stereo not given),-55.1*,93.0*,93.7*,99.6*,72.0*
O=c1[nH]c(=O)n(Cc2ccccc2)c(O)c1/C=N/NCCO,-18.0,15.1,9.9,10.6,24.5
CCn1c(O)c(C=NCCN2CCOCC2)c(=O)n(CC)c1=S,2.1,53.7*,7.6,8.3,32.9
CC(=O)OC1CC(OC2C(O)CC(OC3C(O)CC(OC4CCC5(C)C(CCC6C5CCC5(C)C(C7=CC(=O)OC7)CCC65O)C4)OC3C)OC2C)OC(C)C1OC1OC(CO)C(O)C(O)C1O (stereo not given),-58.0*,82.2*,1.1,107.0*,81.6*
SMILES,KKLEB cytotox,CF NFkB block,Shn3 inh set2,Peg3 prom inh,HIF-2a inh
CCn1c(O)c(C=Nc2ccc(N3CCOCC3)cc2)c(=O)n(CC)c1=S,-22.0,56.9*,8.0,-15.7,24.3
COc1cc(C)c(CNCCc2c[nH]c3ccccc23)cc1C,-9.2,21.6,38.8,95.5*,16.7
Cc1cccc(N2C(=O)NC(=O)/C(=C\c3cnc(-c4ccccc4)nc3)C2=O)c1,1.0,13.8,22.6,-16.9,-7.7
CCOc1cc(CNCCc2c[nH]c3ccccc23)cc(Cl)c1OCC,0.3,-0.2,-12.4,94.9*,21.1
O=c1c2ccccc2nc(C[n+]2ccccc2)n1-c1cccc(C(F)(F)F)c1,-14.0,7.5,-9.6,10.4,8.8
NP(=O)(OCCCCc1ccccc1)Oc1ccccc1Cl (stereo not given),-17.2,16.1,-24.7,0.4,1.0
CCCCCn1c(=O)c(C(=O)Nc2nc3ccccc3[nH]2)c(O)c2ccccc21,-52.0*,30.5,-3.4,23.4,15.3
Cc1ccc(/C=C2\C(=O)NC(=S)N(c3ccccc3F)C2=O)s1,-13.1,84.1*,49.3,107.8*,95.2*
COc1ccc(-n2nnnc2C(c2ccccc2OC(F)(F)F)N2CCC(n3c(=O)[nH]c4ccccc43)CC2)cc1 (stereo not given),3.0,18.3,7.7,84.5*,-39.2
COc1cc(C(=O)N/N=C/C23CC[C@@H](O)CC2(O)CC[C@@H]2[C@@H]3CCC3(C)C(C4=CC(=O)OC4)CCC23O)ccc1O (stereo not given in full),7.1,-13.2,1.2,7.0,6.9
CCN(CC)S(=O)(=O)c1ccc(NN=C(C#N)C#N)cc1,5.4,66.9*,-3.1,6.2,3.2
O=C(OC1CCN(CCCl)CC1)C(c1ccccc1)c1ccccc1,44.5,1.0,93.3*,10.3,13.0
NNC(=O)c1nc[nH]c1C(=O)Nc1ccc(Cl)cc1C(=O)c1ccccc1,-2.3,-7.2,-31.8,5.8,17.9
COc1ccc(CN2C(=O)NC(=O)/C(=C\c3ccco3)C2=O)cc1,-12.8,23.2,12.6,29.1,42.0*
S=C(NCCc1ccccc1)N1Cc2ccc(Br)cc2-n2nncc2C1,-2.6,-15.9,-1.2,51.0*,3.8
C/C1=C\[C@@H](C)C/C=C/[C@H]2[C@@H]3O[C@]3(C)[C@@H](C)[C@H]3[C@H](Cc4c[nH]c5ccccc45)NC(=O)[C@]32C(=O)/C=C/C(=O)[C@@H]1O,-52.6*,72.7*,87.8*,97.5*,76.3*
CC12CCC3C(CC=C4CC(O)CCC43C)C1C/C(=C\c1ccccc1F)C2=O (stereo not given),-29.0,39.9,4.0,50.5*,-14.6
COc1cc2c(cc1OC)-c1c3c(cc4c1[C@@H](C2)N(C)CC4)OCO3,-28.5,-368.6,-31.6,60.6*,34.2
CCCCOP(=O)(OCCCC)/C(C#N)=C(/C)O,-4.5,0.9,-20.7,12.5,12.4
COC(=O)c1c(C)[nH]c(C(=O)C(Cc2ccccc2)N(C)C)c1C (stereo not given),-16.9,-6.9,-3.9,-63.9,-67.8
